Test [1] can be described thus: NCI Yeast Anticancer Drug Screen. Data for the rad50 strain (AID 155).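 Note: 0% = growth of vehicle-only cultures of the same strain.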 The settings on record: S. cerevisiae rad50 strain growth inhibition, hits give high values. The method, boiled down:
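DNA repair mutant yeast, compound exposure, growth read-out; inhibition is taken relative to vehicle.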

Test [2] is described as follows: NCI Yeast Anticancer Drug Screen. Data for the mec2-1 strain (AID 157). The settings on record: S. cerevisiae mec2-1 strain, hits give high values. The gist of the method: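 Yeast mec2-1 mutant treated with compound. Readout: growth inhibition vs vehicle controls.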
Test [3] in a line: NCI Yeast Anticancer Drug Screen. Data for the sgs1 mgt1 strain (AID 161).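 Note: 0% = growth of cultures given vehicle only.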 The settings on record: S. cerevisiae sgs1 mgt1 strain, hits give high values. The gist of the method:
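Test agents were incubated with a DNA-repair-mutant yeast strain. Growth was then read and compared against vehicle-treated controls.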

Test [4] can be described thus: NCI Yeast Anticancer Drug Screen. Data for the cln2 rad14 strain (AID 165).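 Note: 0% = growth equal to vehicle treated cultures.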 The settings on record: S. cerevisiae cln2 rad14 strain, hits give high values. The method, boiled down:
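cln2 rad14 yeast strain; compound exposure; growth inhibition read vs vehicle controls.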

Test [5] in a line: NCI Yeast Anticancer Drug Screen. Data for the bub3 strain (AID 167). The settings on record: S. cerevisiae bub3 mutant strain, hits give high values. The gist of the method: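 In this screen, a yeast mutant lacking normal mitotic checkpoint function is challenged with compound. Relative growth versus vehicle gives the inhibition value.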
Test [6] is described as follows: NCI Yeast Anticancer Drug Screen. Data for the mlh1 rad18 strain (AID 175). The settings on record: S. cerevisiae mlh1 rad18 strain growth inhibition, hits give high values. The method, boiled down: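 Yeast w/ defined DNA-repair lesions; compound exposure; growth vs vehicle controls → % inhibition.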
Setting [7] is: at 5.0 µM (retest, dose inferred, filed as 0.5).
[8] abbreviates: at 50.0 µM (retest, dose inferred, filed as 5.0).

Compounds without any hit were thinned out: in the full panel of roughly 79,000, 15% have a hit. A number with no mark means an inactive call. Calls of active or inactive are those of the source. Cut-off read from the data, not from the text of the source: active = growth inhibition above about 70%; inactive = the rest.

Take `ClC1=CC(Cl)=C2N=C(C(Cl)(Cl)Cl)N=C3N=C(C(Cl)(Cl)Cl)N=C1N32`: the growth inhibition in test [1] (setting [7]) is 29%; in test [1] (setting [8]), 80% (active); in test [1] (at 50.0 µM), 99.3% (active); in test [2] (setting [7]), 4%; in test [2] (setting [8]), 88% (active); in test [2] (at 50.0 µM), 99.5% (active). Also, the growth inhibition in test [3] (setting [7]) is 44%; in test [3] (setting [8]), 85% (active); in test [3] (at 50.0 µM), 99.2% (active); in test [4] (setting [7]), 12%; in test [4] (setting [8]), 57%; in test [4] (at 50.0 µM), 99% (active). Further, the growth inhibition in test [5] (setting [7]) is 21%; in test [5] (setting [8]) it was 94% (active); in test [5] (at 50.0 µM), 99.3% (active); in test [6] (setting [7]) it was 36%; in test [6] (setting [8]), 86% (active); in test [6] (at 50.0 µM), 99% (active).

Regarding `COc1ccc(/C=C/C(C(=O)O)C(=O)O)cc1`, the growth inhibition in test [1] (setting [7]) was 19%; in test [1] (setting [8]), 65%; in test [1] (at 50.0 µM), 82.7% (active); in test [2] (setting [7]), -20%; in test [2] (setting [8]) it was 84% (active); in test [2] (at 50.0 µM), 76% (active). Further, the growth inhibition in test [3] (setting [7]) was 6%; in test [3] (setting [8]), 59%; in test [3] (at 50.0 µM) it was 76% (active); in test [4] (setting [7]), 37%; in test [4] (setting [8]) it was 47%; in test [4] (at 50.0 µM) it was 44.4%. Further, the growth inhibition in test [5] (setting [7]) is 14%; in test [5] (setting [8]) it was 88% (active); in test [5] (at 50.0 µM) it was 82.5% (active); in test [6] (setting [7]) it was -4%; in test [6] (setting [8]), 89% (active); in test [6] (at 50.0 µM), 78% (active).

Turning to `CCCCCCCCCCCCNC(=O)c1ccc[n+](Cc2ccc(Cl)c(Cl)c2)c1`, the growth inhibition in test [1] (setting [7]) is 99% (active); in test [1] (setting [8]), 98% (active); in test [1] (at 50.0 µM), 99% (active); in test [2] (setting [7]), 100% (active); in test [2] (setting [8]), 99% (active); in test [2] (at 50.0 µM) it was 99% (active). The growth inhibition is 99% (active) in test [3] (setting [7]); 98% (active) in test [3] (setting [8]); 98.8% (active) in test [3] (at 50.0 µM); 99% (active) in test [4] (setting [7]); 99% (active) in test [4] (setting [8]); 98.2% (active) in test [4] (at 50.0 µM). Further, the growth inhibition was 98% (active) in test [5] (setting [7]); 98% (active) in test [5] (setting [8]); 97.8% (active) in test [5] (at 50.0 µM); 99% (active) in test [6] (setting [7]); 99% (active) in test [6] (setting [8]); 98.7% (active) in test [6] (at 50.0 µM).

`Clc1ccc(CNc2ccc(Br)cc2)cc1`: the growth inhibition in test [1] (setting [7]) is 0%; in test [1] (setting [8]), 82% (active); in test [1] (at 50.0 µM) it was 94.5% (active); in test [2] (setting [7]), 3%; in test [2] (setting [8]), 93% (active); in test [2] (at 50.0 µM), 85.5% (active). In addition, the growth inhibition was 4% in test [3] (setting [7]); 94% (active) in test [3] (setting [8]); 95.8% (active) in test [3] (at 50.0 µM); -9% in test [4] (setting [7]); 80% (active) in test [4] (setting [8]); 82.2% (active) in test [4] (at 50.0 µM). The growth inhibition is 3% in test [5] (setting [7]); 86% (active) in test [5] (setting [8]); 85.2% (active) in test [5] (at 50.0 µM); -1% in test [6] (setting [7]); 91% (active) in test [6] (setting [8]); 87.7% (active) in test [6] (at 50.0 µM).

For `OCC1CC[N-]CC1.OCC1CC[N-]CC1.[Cl][Pt+2]([Cl])([Cl])[Cl]`, the growth inhibition in test [1] (setting [7]) is 24%; in test [1] (setting [8]), 99% (active); in test [1] (at 50.0 µM), 98.4% (active); in test [2] (setting [7]), 5%; in test [2] (setting [8]), 97% (active); in test [2] (at 50.0 µM) it was 92.6% (active). The growth inhibition in test [3] (setting [7]) is 33%; in test [3] (setting [8]), 98% (active); in test [3] (at 50.0 µM) it was 96.8% (active); in test [4] (setting [7]), 15%; in test [4] (setting [8]), 98% (active); in test [4] (at 50.0 µM) it was 92.3% (active). The growth inhibition is 6% in test [5] (setting [7]); 99% (active) in test [5] (setting [8]); 96.2% (active) in test [5] (at 50.0 µM); 40% in test [6] (setting [7]); 98% (active) in test [6] (setting [8]); 82.5% (active) in test [6] (at 50.0 µM).

Consider `c1ccc(-c2ccc(-c3cnc(-c4ccc(-c5ccccc5)cc4)o3)cc2)cc1`, for which the growth inhibition in test [1] (setting [7]) is 4%; in test [1] (setting [8]), 30%; in test [1] (at 50.0 µM) it was 90.2% (active); in test [2] (setting [7]) it was 3%; in test [2] (setting [8]) it was 46%; in test [2] (at 50.0 µM), 53.4%. For the same compound, the growth inhibition in test [3] (setting [7]) was 1%; in test [3] (setting [8]), 66%; in test [3] (at 50.0 µM) it was 93% (active); in test [4] (setting [7]), -1%; in test [4] (setting [8]), 42%; in test [4] (at 50.0 µM), 41.1%. In addition, the growth inhibition in test [5] (setting [7]) was 8%; in test [5] (setting [8]), 31%; in test [5] (at 50.0 µM) it was 93.2% (active); in test [6] (setting [7]), -6%; in test [6] (setting [8]) it was 64%; in test [6] (at 50.0 µM), 92.8% (active).

Values taken from PubChem BioAssay (NCI).
